{"source": "PubChem BioAssay AID1159580", "about": "(chemical genetic matrix, 2015)", "experiment": "chemical genetic growth profiling, strain panel (AID 1159580);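 note: tested at 20 µM; growth read once vehicle control cultures reached saturation at 30 °C; 1 = growth at the plate median or of vehicle wells; lower values mean less growth of the strain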", "conditions": "growth OD", "key": {"[1]": {"conditions": "S. cerevisiae deletion strains, locus YAL013W, strain DEP1, stronger effect = lower value"}, "[2]": {"conditions": "S. cerevisiae deletion strains, locus YBR229C, strain ROT2, stronger effect = lower value"}, "[3]": {"conditions": "S. cerevisiae deletion strains, locus YDL101C, strain DUN1, stronger effect = lower value"}, "[4]": {"conditions": "S. cerevisiae deletion strains, locus YDR150W, strain NUM1, stronger effect = lower value"}, "[5]": {"conditions": "S. cerevisiae deletion strains, locus YEL061C, strain CIN8, stronger effect = lower value"}, "[6]": {"conditions": "S. cerevisiae deletion strains, locus YGR078C, strain PAC10, stronger effect = lower value"}, "[7]": {"conditions": "S. cerevisiae deletion strains, locus YHR030C, strain SLT2, stronger effect = lower value"}, "[8]": {"conditions": "S. cerevisiae deletion strains, locus YHR087W, strain rtc3, stronger effect = lower value"}, "[9]": {"conditions": "S. cerevisiae deletion strains, locus YJL187C, strain SWE1, stronger effect = lower value"}, "[10]": {"conditions": "S. cerevisiae deletion strains, locus YJR043C, strain POL32, stronger effect = lower value"}, "[11]": {"conditions": "S. cerevisiae deletion strains, locus YJR075W, strain HOC1, stronger effect = lower value"}, "[12]": {"conditions": "S. cerevisiae deletion strains, locus YKL190W, strain CNB1, stronger effect = lower value"}, "[13]": {"conditions": "S. cerevisiae deletion strains, locus YLR039C, strain RIC1, stronger effect = lower value"}, "[14]": {"conditions": "S. cerevisiae deletion strains, locus YLR058C, strain SHM2 (second series), stronger effect = lower value"}, "[15]": {"conditions": "S. cerevisiae deletion strains, locus YLR085C, strain ARP6, stronger effect = lower value"}, "[16]": {"conditions": "S. cerevisiae deletion strains, locus YLR262C, strain YPT6, stronger effect = lower value"}, "[17]": {"conditions": "S. cerevisiae deletion strains, locus YML094W, strain GIM5, stronger effect = lower value"}, "[18]": {"conditions": "S. cerevisiae deletion strains, locus YMR219W, strain ESC1, stronger effect = lower value"}, "[19]": {"conditions": "S. cerevisiae deletion strains, locus YMR263W, strain SAP30, stronger effect = lower value"}, "[20]": {"conditions": "S. cerevisiae deletion strains, locus YNL153C, strain GIM3, stronger effect = lower value"}, "[21]": {"conditions": "S. cerevisiae deletion strains, locus YNL298W, strain CLA4 (second series), stronger effect = lower value"}, "[22]": {"conditions": "S. cerevisiae deletion strains, locus YNL322C, strain KRE1, stronger effect = lower value"}, "[23]": {"conditions": "S. cerevisiae deletion strains, locus YNR030W, strain Alg12, stronger effect = lower value"}, "[24]": {"conditions": "S. cerevisiae deletion strains, locus YPL055C, strain LGE1, stronger effect = lower value"}, "[25]": {"conditions": "S. cerevisiae deletion strains, locus YPL241C, strain CIN2, stronger effect = lower value"}, "[26]": {"conditions": "S. cerevisiae deletion strains, locus YPR135W, strain CTF4, stronger effect = lower value"}, "[27]": {"conditions": "S. cerevisiae strains, strain wild type, stronger effect = lower value"}, "[28]": {"conditions": "S. cerevisiae deletion strains, locus YMR307W, strain GAS1, stronger effect = lower value"}}, "note": "Hit rate of the full screen: of about 5,500 compounds, about 2,000 (36%) were called active. Roughly 18% stayed inconclusive and do not appear here. The list shows a part of the results. Values without a mark were called inactive. Cut-off read from the data, not from the text of the source: active = normalized growth mostly below about 0.91 (no sharp cut-off); inconclusive = no clear call, values can overlap the other calls; inactive = mostly above about 0.92."}
{"smiles": "COc1cccc(NC(N)=S)c1", "values": [{"measurement": "normalized growth", "setting": "[1]", "result": 1.02}, {"measurement": "normalized growth", "setting": "[2]", "result": 1.01}, {"measurement": "normalized growth", "setting": "[3]", "result": 1.02}, {"measurement": "normalized growth", "setting": "[4]", "result": 0.992}, {"measurement": "normalized growth", "setting": "[5]", "result": 1.01}, {"measurement": "normalized growth", "setting": "[6]", "result": 1.01}, {"measurement": "normalized growth", "setting": "S. cerevisiae deletion strains, locus YGR229C, strain SMI1, stronger effect = lower value", "result": 0.993}, {"measurement": "normalized growth", "setting": "[7]", "result": 1.08}, {"measurement": "normalized growth", "setting": "[8]", "result": 0.997}, {"measurement": "normalized growth", "setting": "[9]", "result": 1.01}, {"measurement": "normalized growth", "setting": "[10]", "result": 1.01}, {"measurement": "normalized growth", "setting": "[11]", "result": 0.991}, {"measurement": "normalized growth", "setting": "[12]", "result": 0.985}, {"measurement": "normalized growth", "setting": "[13]", "result": 1.03}, {"measurement": "normalized growth", "setting": "[14]", "result": 1.03}, {"measurement": "normalized growth", "setting": "[15]", "result": 1.02}, {"measurement": "normalized growth", "setting": "[16]", "result": 1.05}, {"measurement": "normalized growth", "setting": "[17]", "result": 1}, {"measurement": "normalized growth", "setting": "[18]", "result": 1.01}, {"measurement": "normalized growth", "setting": "[19]", "result": 1.01}, {"measurement": "normalized growth", "setting": "[20]", "result": 0.998}, {"measurement": "normalized growth", "setting": "[21]", "result": 1.03}, {"measurement": "normalized growth", "setting": "[22]", "result": 0.995}, {"measurement": "normalized growth", "setting": "[23]", "result": 1.01}, {"measurement": "normalized growth", "setting": "S. cerevisiae deletion strains, locus YOL006C, strain TOP1, stronger effect = lower value", "result": 1.05}, {"measurement": "normalized growth", "setting": "[24]", "result": 0.984}, {"measurement": "normalized growth", "setting": "[25]", "result": 0.964}, {"measurement": "normalized growth", "setting": "[26]", "result": 1.12}, {"measurement": "normalized growth", "setting": "[27]", "result": 0.993}]}
{"smiles": "COc1cccc(Nc2nc3ccccc3s2)c1", "values": [{"measurement": "normalized growth", "setting": "[1]", "result": "0.728 (active)"}, {"measurement": "normalized growth", "setting": "[2]", "result": "0.709 (active)"}, {"measurement": "normalized growth", "setting": "[3]", "result": "0.724 (active)"}, {"measurement": "normalized growth", "setting": "[4]", "result": 0.877}, {"measurement": "normalized growth", "setting": "[5]", "result": "0.533 (active)"}, {"measurement": "normalized growth", "setting": "[6]", "result": "0.827 (active)"}, {"measurement": "normalized growth", "setting": "[7]", "result": "0.112 (active)"}, {"measurement": "normalized growth", "setting": "[8]", "result": "0.688 (active)"}, {"measurement": "normalized growth", "setting": "[9]", "result": "0.682 (active)"}, {"measurement": "normalized growth", "setting": "[10]", "result": "0.856 (active)"}, {"measurement": "normalized growth", "setting": "[11]", "result": "0.711 (active)"}, {"measurement": "normalized growth", "setting": "[13]", "result": "0.163 (active)"}, {"measurement": "normalized growth", "setting": "[14]", "result": "0.914 (active)"}, {"measurement": "normalized growth", "setting": "[15]", "result": "0.138 (active)"}, {"measurement": "normalized growth", "setting": "[16]", "result": "0.187 (active)"}, {"measurement": "normalized growth", "setting": "[17]", "result": "0.66 (active)"}, {"measurement": "normalized growth", "setting": "[18]", "result": "0.804 (active)"}, {"measurement": "normalized growth", "setting": "[19]", "result": "0.795 (active)"}, {"measurement": "normalized growth", "setting": "[28]", "result": "0.208 (active)"}, {"measurement": "normalized growth", "setting": "[20]", "result": "0.799 (active)"}, {"measurement": "normalized growth", "setting": "[21]", "result": "0.421 (active)"}, {"measurement": "normalized growth", "setting": "[22]", "result": "0.943 (active)"}, {"measurement": "normalized growth", "setting": "[23]", "result": "0.575 (active)"}, {"measurement": "normalized growth", "setting": "[24]", "result": "0.548 (active)"}, {"measurement": "normalized growth", "setting": "[25]", "result": "0.485 (active)"}, {"measurement": "normalized growth", "setting": "[26]", "result": "0.264 (active)"}, {"measurement": "normalized growth", "setting": "[27]", "result": "0.598 (active)"}]}
{"smiles": "c1cc(CN2CCCCC2)cc(OCCCNc2nc3ccccc3s2)c1", "values": [{"measurement": "normalized growth", "setting": "[1]", "result": 1}, {"measurement": "normalized growth", "setting": "S. cerevisiae deletion strains, locus YAL040C, strain CLN3, stronger effect = lower value", "result": 0.908}, {"measurement": "normalized growth", "setting": "S. cerevisiae deletion strains, locus YCL061C, strain MRC1 (second series), stronger effect = lower value", "result": 1.01}, {"measurement": "normalized growth", "setting": "[4]", "result": 1.02}, {"measurement": "normalized growth", "setting": "S. cerevisiae deletion strains, locus YDR363W, strain ESC2, stronger effect = lower value", "result": 0.997}, {"measurement": "normalized growth", "setting": "S. cerevisiae deletion strains, locus YER002W, strain NOP16, stronger effect = lower value", "result": 0.936}, {"measurement": "normalized growth", "setting": "[19]", "result": 1.01}, {"measurement": "normalized growth", "setting": "[28]", "result": 1.01}, {"measurement": "normalized growth", "setting": "S. cerevisiae deletion strains, locus YNL197C, strain WHI3, stronger effect = lower value", "result": 1.04}, {"measurement": "normalized growth", "setting": "S. cerevisiae deletion strains, locus YNL224C, strain SQS1, stronger effect = lower value", "result": 1.06}, {"measurement": "normalized growth", "setting": "[22]", "result": 0.992}, {"measurement": "normalized growth", "setting": "S. cerevisiae deletion strains, locus YOR083W, strain WHI5 (second series), stronger effect = lower value", "result": 1.03}]}
{"smiles": "COc1cccc(C(=O)N/N=C(/C)c2ccccc2O)c1", "values": [{"measurement": "normalized growth", "setting": "[1]", "result": 0.975}, {"measurement": "normalized growth", "setting": "[2]", "result": 0.961}, {"measurement": "normalized growth", "setting": "S. cerevisiae deletion strains, locus YCL061C, strain MRC1, stronger effect = lower value", "result": 0.915}, {"measurement": "normalized growth", "setting": "[3]", "result": 0.93}, {"measurement": "normalized growth", "setting": "[4]", "result": 0.92}, {"measurement": "normalized growth", "setting": "[5]", "result": 0.982}, {"measurement": "normalized growth", "setting": "[6]", "result": 0.955}, {"measurement": "normalized growth", "setting": "[7]", "result": "0.466 (active)"}, {"measurement": "normalized growth", "setting": "[8]", "result": 0.981}, {"measurement": "normalized growth", "setting": "[10]", "result": 0.958}, {"measurement": "normalized growth", "setting": "[11]", "result": 0.969}, {"measurement": "normalized growth", "setting": "[12]", "result": "0.802 (active)"}, {"measurement": "normalized growth", "setting": "[13]", "result": "0.618 (active)"}, {"measurement": "normalized growth", "setting": "[14]", "result": 0.994}, {"measurement": "normalized growth", "setting": "[15]", "result": "0.395 (active)"}, {"measurement": "normalized growth", "setting": "[16]", "result": "0.625 (active)"}, {"measurement": "normalized growth", "setting": "[17]", "result": "0.817 (active)"}, {"measurement": "normalized growth", "setting": "[18]", "result": 0.987}, {"measurement": "normalized growth", "setting": "[19]", "result": 0.969}, {"measurement": "normalized growth", "setting": "[28]", "result": "0.537 (active)"}, {"measurement": "normalized growth", "setting": "S. cerevisiae deletion strains, locus YNL128W, strain TEP1, stronger effect = lower value", "result": "0.871 (active)"}, {"measurement": "normalized growth", "setting": "[20]", "result": 0.973}, {"measurement": "normalized growth", "setting": "[21]", "result": "0.805 (active)"}, {"measurement": "normalized growth", "setting": "[22]", "result": 0.985}, {"measurement": "normalized growth", "setting": "[23]", "result": "0.759 (active)"}, {"measurement": "normalized growth", "setting": "[24]", "result": 0.991}, {"measurement": "normalized growth", "setting": "[25]", "result": "0.791 (active)"}, {"measurement": "normalized growth", "setting": "[26]", "result": "0.592 (active)"}, {"measurement": "normalized growth", "setting": "[27]", "result": "0.777 (active)"}]}
